Drawing on PubChem BioAssay (NCI), this text covers growth for 27 compounds.

Structures are written as SMILES. Compounds without any hit were thinned out: in the full panel of roughly 83,000, 20% have a hit.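 Activity criterion: percent growth below 10, measured after cells in 96-well plates were exposed to a single compound concentration for 48 hours.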 Values without a mark were called inactive. Active and inactive are the calls of the source.

Common to all, as to assay: NCI-60 one-dose screen, 48 h (100 = growth as untreated, 0 = no growth, -100 = all killed)
What all share (conditions): 10 µM unless noted

The subject of assay [1] is T-47D breast.
For assay [2], the system named is BT-549 breast.
Assay [3] concerns MDA-MB-435 melanoma.
Assay [4] has as its system SW-620 colon.
Assay [5] relates to MCF7 breast.
Assay [6] relates to HCT-116 colon.
For assay [7], the system named is HCC-2998 colon.
The subject of assay [8] is KM12 colon.

For `Cc1cc(N2CCN(CC(=O)Nc3ccc4c(ccn4C)c3)CC2)nc(N2CCCCCC2)n1`, the growth in assay [1] was 65.4%; in assay [2], 89.7%; in assay [3] it was 95.2%; in assay [4] it was 93.6%; in assay [5], 77.9%; in assay [6], 85.6%. Also, the growth in assay [7] was 127%; in assay [8], 93.1%.

As to `Clc1ccc(/C=N\N=C\c2ccc(Cl)c(Cl)c2)cc1Cl`, the growth in assay [1] is 90.3%; in assay [2], 74.2%; in assay [3] it was 101%; in assay [4], 53.8%; in assay [5], 72.8%; in assay [6], 53.3%. Also, the growth in assay [7] is 96.1%; in assay [8], 101%.

With `Cc1ccc(Nc2cc(N)nc(N)n2)cc1Cl`, the growth was 76.6% in assay [1]; 101% in assay [2]; 98.9% in assay [3]; 112% in assay [4]; 74.7% in assay [5]; 81% in assay [6]. Moreover, the growth is 100% in assay [7] and 93% in assay [8].

On to `CN(C)CCNC(=O)c1ccc(-c2nc3ccc4[nH]ncc4c3c3c2C2CCC3C2)cc1` (stereo unspecified), for which the growth in assay [1] was 43.6%; in assay [2], 2.26% (active); in assay [3], 42%; in assay [4], 17.8%; in assay [5], 9.64% (active); in assay [6], 9.52% (active). The growth in assay [7] was 38.5%; in assay [8] it was 2.75% (active).

Take `CSc1oc(C)nc1[P+](c1ccccc1)(c1ccccc1)c1ccccc1`: the growth in assay [1] was 8.57% (active); in assay [2], 43.4%; in assay [3] it was 41%; in assay [4] it was 65.1%; in assay [5], 23.5%; in assay [6], 33.4%. For the same compound, the growth is 42.8% in assay [7] and 23% in assay [8].

Consider `COC(=O)CC[C@@H]1O[C@@H](c2cccc(C(F)(F)F)c2)[C@@H](O)[C@H]1O`, for which the growth in assay [1] was 98.8%; in assay [2] it was 98.9%; in assay [3], 102%; in assay [4] it was 100%; in assay [5] it was 96.7%; in assay [6] it was 98.2%. Moreover, the growth in assay [7] is 114%; in assay [8] it was 94.1%.

Take `Nc1ncc(-c2ccc3ncnc(Nc4cccc(Cl)c4)c3c2)cn1`: the growth is -20.1% (active) in assay [1]; 46.5% in assay [2]; 55.6% in assay [3]; 91.4% in assay [4]; 24.2% in assay [5]; 66.4% in assay [6]. Moreover, the growth in assay [7] is 60.5%; in assay [8] it was 67.5%.

As to `C=C1CC[C@@H]2[C@](C)(COC(C)=O)[C@H](OC(C)=O)CC[C@@]2(C)[C@@H]1CC(Nc1ccc(S(=O)(=O)Nc2ncccn2)cc1)C1=CCOC1=O` (stereo partly specified), the growth in assay [1] is 42.3%; in assay [2], -32% (active); in assay [3], -14.8% (active); in assay [4], -70% (active); in assay [5], -19.6% (active); in assay [6], -55% (active). Moreover, the growth in assay [7] is 32%; in assay [8], -13.2% (active).

As for `CN1C(=O)/C(=C\c2nc([P+](c3ccccc3)(c3ccccc3)c3ccccc3)c(N3CCOCC3)o2)SC1=S`, the growth in assay [1] was 79.4%; in assay [2] it was 26.5%; in assay [3], 60%; in assay [4], 96.2%; in assay [5] it was 85.8%; in assay [6], 65.4%. Besides, the growth in assay [7] was 78%; in assay [8], 43.2%.

For `COc1ccc2c(c1)N(CCO)C1=C(C(=O)OC1)C2c1cccc(F)c1` (stereo unspecified), the growth was 56.7% in assay [1]; 50% in assay [2]; -40.6% (active) in assay [3]; 26.9% in assay [4]; 18.1% in assay [5]; 4.87% (active) in assay [6]. In addition, the growth in assay [7] is 4.78% (active); in assay [8] it was 15.5%.

In the case of `CCCCCCCCCCCCCCCCCCOc1ccccc1CC(=O)OCC[N+](C)(C)C`, the growth in assay [1] was 28.8%; in assay [2] it was 46.5%; in assay [3], 31.5%; in assay [4] it was 23.9%; in assay [5], 34%; in assay [6], 30.6%. Moreover, the growth in assay [7] was 27.9%; in assay [8], -27.4% (active).

On to `O=C(NCCCl)Nc1ncccc1OCc1ccccc1`, for which the growth is 97.9% in assay [1]; 105% in assay [2]; 97.1% in assay [3]; 99% in assay [4]; 96.3% in assay [5]; 101% in assay [6]. The values for the growth in assay [7] and in assay [8] were 102% and 108%, respectively.

As for `CCCCNC(=O)CC1=C(C)/C(=C/c2[nH]c(-c3ccc[nH]3)cc2OC)N=C1C`, the growth is 32.6% in assay [1]; 41.7% in assay [2]; 20.2% in assay [3]; 12.5% in assay [4]; 22.3% in assay [5]; 3.1% (active) in assay [6]. Also, the values for the growth in assay [7] and in assay [8] were 33.8% and 13.4%, respectively.

Turning to `CN(C)c1ccc(-c2c(C#N)c(N)nn2C(=O)c2ccc(NC(=O)c3ccccn3)cc2)cc1`, the growth is 101% in assay [1]; 97.8% in assay [2]; 98.2% in assay [3]; 92.8% in assay [4]; 92.5% in assay [5]; 90.8% in assay [6]. For the same compound, the growth is 95.2% in assay [7] and 88% in assay [8].

For `COc1cccc(/C=C2\COc3ccc(O)c(O)c3C2=O)c1`, the growth in assay [1] is -0.573% (active); in assay [2], 15.6%; in assay [3], -3.44% (active); in assay [4] it was 1.94% (active); in assay [5], 17.6%; in assay [6], -7.55% (active). Moreover, the growth in assay [7] was 19.8%; in assay [8], -13.7% (active).

Turning to `C=C1C(=O)O[C@H]2[C@H]1CC/C(COC(=O)C(=O)c1cn(C)c3ccc(Cl)cc13)=C\CC[C@@]1(C)O[C@@H]21`, the growth in assay [1] was -55.6% (active); in assay [2], -74.5% (active); in assay [3] it was -81.3% (active); in assay [4], -69.1% (active); in assay [5] it was -54.3% (active); in assay [6] it was -96.4% (active). The growth in assay [7] is -80.3% (active); in assay [8], -49.7% (active).

As to `COc1cc(/C=C2/C=C(c3ccccc3)N(CCc3ccc(S(N)(=O)=O)cc3)C2=O)cc(OC)c1OC`, the growth in assay [1] is 83.5%; in assay [2], 94.4%; in assay [3], 106%; in assay [4], 102%; in assay [5], 87.8%; in assay [6] it was 84.7%. Moreover, the growth in assay [7] and in assay [8] was 105% each time.

For the compound `CN(/C(N)=N/N=C/c1c2ccccc2cc2ccccc12)C1CCCCC1`, the growth in assay [1] is 30.8%; in assay [2], 67.7%; in assay [3], 57.5%; in assay [4], 58.6%; in assay [5], 32.8%; in assay [6] it was 15.9%. The growth in assay [7] is -69.9% (active); in assay [8], 59.6%.

For `C/C(Cc1ccc(Cl)cc1)=C(\c1ccc(O)cc1)c1ccc(Cl)cc1`, the growth in assay [1] was 82.1%; in assay [2], 98.1%; in assay [3], 93%; in assay [4] it was 95.4%; in assay [5], 102%; in assay [6], 71.6%. Further, the growth was 91.9% in assay [7] and 88.6% in assay [8].

With `N#Cc1nc(-c2ccc(Cl)cc2)oc1S(=O)(=O)N1CCN(c2ccc(F)cc2)CC1`, the growth in assay [1] was 89.3%; in assay [2], 100%; in assay [3] it was 100%; in assay [4] it was 72.8%; in assay [5] it was 83.5%; in assay [6], 78.7%. Besides, the figures for the growth in assay [7] and in assay [8] were 99.4% and 102%, respectively.

`COC(CC(F)F)c1cn(S(=O)(=O)c2ccc(C)cc2)c2ccccc12` (stereo unspecified): the growth in assay [1] is 30.8%; in assay [2], 34.9%; in assay [3] it was -43.8% (active); in assay [4] it was 12.9%; in assay [5] it was 13.6%; in assay [6] it was 17.2%. For the same compound, the results for the growth in assay [7] and in assay [8] were 63.3% and 19.3%, respectively.

Take `Fc1cccc(Oc2ccc(Nc3ncnc4ccc(OCCCN5CCOCC5)cc34)cc2Cl)c1`: the growth in assay [1] was 36%; in assay [2] it was 79%; in assay [3], 54.3%; in assay [4], 61.1%; in assay [5], 50.4%; in assay [6], 69.4%. In addition, the growth was 57% in assay [7] and 45.9% in assay [8].

Consider `C[PH+](c1nc2ccccc2nc1[PH+](C)C(C)(C)C)C(C)(C)C.C[PH+](c1nc2ccccc2nc1[PH+](C)C(C)(C)C)C(C)(C)C.[Au+].[Cl-]` (stereo unspecified), for which the growth in assay [1] was -79.9% (active); in assay [2], -74.4% (active); in assay [3], -79.3% (active); in assay [4], -100% (active); in assay [5], -84.3% (active); in assay [6], -100% (active). The growth in assay [7] is -100% (active); in assay [8], -99.3% (active).

For the compound `COc1ccc(/C=C/C(=O)c2cc3c(N)c(C(=O)Nc4cccc5ccccc45)sc3nc2C)cc1`, the growth in assay [1] is 66.4%; in assay [2], 87.5%; in assay [3], -18.8% (active); in assay [4] it was 24.8%; in assay [5], 13.5%; in assay [6] it was 86.6%. In addition, the results for the growth in assay [7] and in assay [8] were 94.9% and 74.4%, respectively.

Take `COc1ccc(/C=N/C2=C(C#N)C(c3ccccc3)c3ccc4ccccc4c3O2)cc1` (stereo unspecified): the growth in assay [1] is 46.7%; in assay [2] it was 12.9%; in assay [3], -56.3% (active); in assay [4] it was 24.3%; in assay [5] it was 12.2%; in assay [6], 10.3%. The growth is -6.81% (active) in assay [7] and 17.5% in assay [8].

With `Cc1ccc2c(Cn3cc(CSc4nc5ccccc5o4)nn3)cc(=O)oc2c1`, the growth was 100% in assay [1]; 104% in assay [2]; 102% in assay [3]; 106% in assay [4]; 100% in assay [5]; 104% in assay [6]. Moreover, the growth in assay [7] was 115%; in assay [8], 113%.

With `Cn1cc(-c2ccc3nc(-c4ccc(CC(=O)ONc5cc(C(C)(C)C)on5)cc4)cnc3c2)cn1`, the growth in assay [1] was 24.2%; in assay [2], 29.6%; in assay [3], 34.4%; in assay [4], 40.6%; in assay [5], 53.1%; in assay [6] it was 16.7%. Moreover, the growth is 41.8% in assay [7] and 11% in assay [8].
